The results in this text go back to paper PMC7862700, “An all-to-all approach to the identification of sequence-specific readers for epigenetic DNA modifications on cytosine”.

The target in the first assay is T1, ETS2 (Homo sapiens, UniProt P15036 1-469).
T1 sequence: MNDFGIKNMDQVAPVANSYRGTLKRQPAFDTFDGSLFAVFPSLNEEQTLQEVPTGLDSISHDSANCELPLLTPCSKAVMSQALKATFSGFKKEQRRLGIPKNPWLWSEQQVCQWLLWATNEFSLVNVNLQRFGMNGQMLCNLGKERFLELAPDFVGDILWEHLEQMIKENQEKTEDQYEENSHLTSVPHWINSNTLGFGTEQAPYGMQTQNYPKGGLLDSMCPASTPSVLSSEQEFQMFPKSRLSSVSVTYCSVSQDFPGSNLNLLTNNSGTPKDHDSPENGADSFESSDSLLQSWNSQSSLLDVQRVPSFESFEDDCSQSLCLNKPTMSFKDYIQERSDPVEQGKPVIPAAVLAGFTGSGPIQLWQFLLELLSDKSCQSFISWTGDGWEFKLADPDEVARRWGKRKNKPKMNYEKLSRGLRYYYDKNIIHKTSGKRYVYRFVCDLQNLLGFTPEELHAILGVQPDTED
The assay can be described thus: DAPPL (digital affinity profiling via proximity ligation, sequencing); 10 mM Tris-HCl pH 7.5, 50 mM NaCl, 1 mM DTT, 4% glycerol, room temperature, 30 min; GST-TFs on glutathione beads, 16-mer random dsDNA library, 0.1% formaldehyde crosslink after washing; high values mean tight binding. As to conditions: protein: recombinant; tags: N-terminal GST; dsDNA, one strand shown. A digest of the protocol: (§1)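 Binding signal is each hexamer's read frequency for a factor divided by its frequency in the tag-only sample. The factors were GST-fused human transcription factors from yeast, captured on glutathione beads, DNA-barcoded and pooled with that sample. Pools were incubated with 200 nmole of a random double-stranded 16-mer DNA library in Tris/NaCl/DTT/glycerol buffer at room temperature for 30 min, then washed, crosslinked with 0.1% formaldehyde, proximity-ligated with BsaI/T4 ligase (1 h, 37 °C), PCR-amplified and sequenced on an Illumina NextSeq500.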
For the sequence GGGCTT, the binding signal is 1.22 fold enrichment (6-mer frequency, TF over GST control).
On the same count and under the same terms, the figure for CCCTCC is 1.51 fold enrichment (6-mer frequency, TF over GST control).
On the same count and under the same terms, the figure for TAAGCT is 1.13 fold enrichment (6-mer frequency, TF over GST control); for ACCTCG it is 1.11 fold enrichment (6-mer frequency, TF over GST control); for TCCACC it is 1.21 fold enrichment (6-mer frequency, TF over GST control).
On to CGCTGC, for which the binding signal was 1.28 fold enrichment (6-mer frequency, TF over GST control).
On to CATATC, for which the binding signal is 1.36 fold enrichment (6-mer frequency, TF over GST control).
The same measure, in the same setting: the result for CAAGTA reads 1.05 fold enrichment (6-mer frequency, TF over GST control); that for AATATT, 1.34 fold enrichment (6-mer frequency, TF over GST control); that for CCCCGA, 1.07 fold enrichment (6-mer frequency, TF over GST control).
Still for that read-out and setting: the figure for TTGCTG is 1.21 fold enrichment (6-mer frequency, TF over GST control); for TTGATT it is 1.22 fold enrichment (6-mer frequency, TF over GST control).
On the same count and under the same terms, the result for TTTGGG reads 1.3 fold enrichment (6-mer frequency, TF over GST control).
For TGATGA, the binding signal is 1.28 fold enrichment (6-mer frequency, TF over GST control).
On the same count and under the same terms, the result for ATATGG reads 1.32 fold enrichment (6-mer frequency, TF over GST control).
Same read-out and setting: the result for GTTCCC reads 1.28 fold enrichment (6-mer frequency, TF over GST control); that for GTTTTG, 1.1 fold enrichment (6-mer frequency, TF over GST control).
As to TACAAA, the binding signal is 1.17 fold enrichment (6-mer frequency, TF over GST control).
The same measure, in the same setting: the result for TGCAAA reads 1.05 fold enrichment (6-mer frequency, TF over GST control); that for CCACTC, 1.21 fold enrichment (6-mer frequency, TF over GST control).

Another assay addresses T2, SPDEF (Homo sapiens, UniProt O95238 1-335).
T2 sequence: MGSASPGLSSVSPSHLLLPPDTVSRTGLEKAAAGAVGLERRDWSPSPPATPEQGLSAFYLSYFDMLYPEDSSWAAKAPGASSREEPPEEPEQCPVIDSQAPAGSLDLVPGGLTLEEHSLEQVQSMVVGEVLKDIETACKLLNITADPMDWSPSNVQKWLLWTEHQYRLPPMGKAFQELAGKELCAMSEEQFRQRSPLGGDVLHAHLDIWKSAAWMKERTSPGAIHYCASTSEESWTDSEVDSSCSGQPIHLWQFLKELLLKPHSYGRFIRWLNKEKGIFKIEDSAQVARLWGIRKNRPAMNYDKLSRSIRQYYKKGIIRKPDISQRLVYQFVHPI
The assay is described as above. The following applies: protein: recombinant; tags: N-terminal GST; dsDNA, one strand shown. The method in brief: as §1
On to CACTAC, for which the binding signal is 1.14 fold enrichment (6-mer frequency, TF over GST control).
In the case of CAATGC, the binding signal was 1.2 fold enrichment (6-mer frequency, TF over GST control).
Same read-out and setting: the result for ATGCGG reads 1.32 fold enrichment (6-mer frequency, TF over GST control); that for CGCCGC, 1.08 fold enrichment (6-mer frequency, TF over GST control).
The same measure, in the same setting: the result for ATGTGC reads 1.23 fold enrichment (6-mer frequency, TF over GST control); that for CCGCCA, 1.29 fold enrichment (6-mer frequency, TF over GST control).
Regarding ATTCCC, the binding signal is 1.37 fold enrichment (6-mer frequency, TF over GST control).
Regarding CTCGCG, the binding signal was 1.4 fold enrichment (6-mer frequency, TF over GST control).
On the same count and under the same terms, the result for GTTTTC reads 1.08 fold enrichment (6-mer frequency, TF over GST control).
On to TTGTCC, for which the binding signal was 1.45 fold enrichment (6-mer frequency, TF over GST control).
As for CCCCGG, the binding signal is 1.28 fold enrichment (6-mer frequency, TF over GST control).
Consider CCGCAA, for which the binding signal is 1.36 fold enrichment (6-mer frequency, TF over GST control).
Same read-out and setting: the figure for TTAAGT is 1.31 fold enrichment (6-mer frequency, TF over GST control).
The same measure, in the same setting: the result for TGTTTG reads 1.25 fold enrichment (6-mer frequency, TF over GST control); that for TATCGC, 1.17 fold enrichment (6-mer frequency, TF over GST control).
Take TCAAGG: the binding signal is 1.12 fold enrichment (6-mer frequency, TF over GST control).
Turning to GAAACA, the binding signal is 1.3 fold enrichment (6-mer frequency, TF over GST control).
Consider GAATTG, for which the binding signal is 1.14 fold enrichment (6-mer frequency, TF over GST control).
The same measure, in the same setting: the result for CTGTTG reads 1.12 fold enrichment (6-mer frequency, TF over GST control); that for TCTACG, 1.33 fold enrichment (6-mer frequency, TF over GST control).
For GGGCTT, the binding signal was 1.11 fold enrichment (6-mer frequency, TF over GST control).
The same measure, in the same setting: the figure for CCCTCC is 1.36 fold enrichment (6-mer frequency, TF over GST control); for TAAGCT it is 1.11 fold enrichment (6-mer frequency, TF over GST control); for ACCTCG it is 1.06 fold enrichment (6-mer frequency, TF over GST control).
As to TCCACC, the binding signal was 1.1 fold enrichment (6-mer frequency, TF over GST control).
On the same count and under the same terms, the figure for CGCTGC is 1.15 fold enrichment (6-mer frequency, TF over GST control); for CATATC it is 1.76 fold enrichment (6-mer frequency, TF over GST control).
Same read-out and setting: the result for CAAGTA reads 1.08 fold enrichment (6-mer frequency, TF over GST control); that for AATATT, 1.25 fold enrichment (6-mer frequency, TF over GST control); that for CCCCGA, 1.05 fold enrichment (6-mer frequency, TF over GST control).
Still for that read-out and setting: the figure for TTGCTG is 1.18 fold enrichment (6-mer frequency, TF over GST control); for TTGATT it is 1.15 fold enrichment (6-mer frequency, TF over GST control).
Take TTTGGG: the binding signal is 1.25 fold enrichment (6-mer frequency, TF over GST control).
Still for that read-out and setting: the result for TGATGA reads 1.19 fold enrichment (6-mer frequency, TF over GST control); that for ATATGG, 1.3 fold enrichment (6-mer frequency, TF over GST control).
Same read-out and setting: the figure for GTTCCC is 1.29 fold enrichment (6-mer frequency, TF over GST control); for GTTTTG it is 1.24 fold enrichment (6-mer frequency, TF over GST control).
Still for that read-out and setting: the result for TACAAA reads 1.14 fold enrichment (6-mer frequency, TF over GST control).
As for TGCAAA, the binding signal was 1.1 fold enrichment (6-mer frequency, TF over GST control).
Same read-out and setting: the figure for CCACTC is 1.26 fold enrichment (6-mer frequency, TF over GST control).

For the next assay, the target named is T3, ETV7 (Homo sapiens, UniProt Q9Y603 1-341).
T3 sequence: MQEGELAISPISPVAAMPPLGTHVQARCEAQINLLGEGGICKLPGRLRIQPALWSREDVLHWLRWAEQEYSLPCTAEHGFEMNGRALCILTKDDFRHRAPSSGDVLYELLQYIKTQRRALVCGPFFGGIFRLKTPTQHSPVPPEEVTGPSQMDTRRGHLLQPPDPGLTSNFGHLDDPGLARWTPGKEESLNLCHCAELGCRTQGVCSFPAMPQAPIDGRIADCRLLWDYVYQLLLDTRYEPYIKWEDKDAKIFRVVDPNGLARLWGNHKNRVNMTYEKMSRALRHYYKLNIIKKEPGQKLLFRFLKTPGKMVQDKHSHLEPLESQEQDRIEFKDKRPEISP
The assay is described as above. The following applies: protein: recombinant; tags: N-terminal GST; dsDNA, one strand shown. The method in brief: as §1
Turning to CACTAC, the binding signal is 1.27 fold enrichment (6-mer frequency, TF over GST control).
Same read-out and setting: the result for CAATGC reads 1.24 fold enrichment (6-mer frequency, TF over GST control).
Same read-out and setting: the figure for ATGCGG is 1.25 fold enrichment (6-mer frequency, TF over GST control).
As to CGCCGC, the binding signal is 1.11 fold enrichment (6-mer frequency, TF over GST control).
On the same count and under the same terms, the figure for ATGTGC is 1.03 fold enrichment (6-mer frequency, TF over GST control); for CCGCCA it is 1.26 fold enrichment (6-mer frequency, TF over GST control); for ATTCCC it is 1.29 fold enrichment (6-mer frequency, TF over GST control).
For the sequence CTCGCG, the binding signal was 1.38 fold enrichment (6-mer frequency, TF over GST control).
Same read-out and setting: the result for GTTTTC reads 1.36 fold enrichment (6-mer frequency, TF over GST control); that for TTGTCC, 1.25 fold enrichment (6-mer frequency, TF over GST control); that for CCCCGG, 1.18 fold enrichment (6-mer frequency, TF over GST control).
In the case of CCGCAA, the binding signal was 1.32 fold enrichment (6-mer frequency, TF over GST control).
Still for that read-out and setting: the result for TTAAGT reads 1.19 fold enrichment (6-mer frequency, TF over GST control); that for TGTTTG, 1.39 fold enrichment (6-mer frequency, TF over GST control); that for TATCGC, 1 fold enrichment (6-mer frequency, TF over GST control).
Turning to TCAAGG, the binding signal is 1.17 fold enrichment (6-mer frequency, TF over GST control).
GAAACA: the binding signal was 1.35 fold enrichment (6-mer frequency, TF over GST control).
Consider GAATTG, for which the binding signal is 1.22 fold enrichment (6-mer frequency, TF over GST control).
On the same count and under the same terms, the figure for CTGTTG is 1.05 fold enrichment (6-mer frequency, TF over GST control).
With TCTACG, the binding signal was 1.36 fold enrichment (6-mer frequency, TF over GST control).
On the same count and under the same terms, the figure for GGGCTT is 1.28 fold enrichment (6-mer frequency, TF over GST control); for CCCTCC it is 1.37 fold enrichment (6-mer frequency, TF over GST control); for TAAGCT it is 1.3 fold enrichment (6-mer frequency, TF over GST control).
Consider ACCTCG, for which the binding signal was 1.21 fold enrichment (6-mer frequency, TF over GST control).
On the same count and under the same terms, the result for TCCACC reads 1.12 fold enrichment (6-mer frequency, TF over GST control); that for CGCTGC, 1.03 fold enrichment (6-mer frequency, TF over GST control); that for CATATC, 1.24 fold enrichment (6-mer frequency, TF over GST control).
The same measure, in the same setting: the figure for CAAGTA is 1.11 fold enrichment (6-mer frequency, TF over GST control); for AATATT it is 1.43 fold enrichment (6-mer frequency, TF over GST control); for CCCCGA it is 1.06 fold enrichment (6-mer frequency, TF over GST control).
Consider TTGCTG, for which the binding signal is 1.37 fold enrichment (6-mer frequency, TF over GST control).
On to TTGATT, for which the binding signal was 1.28 fold enrichment (6-mer frequency, TF over GST control).
Same read-out and setting: the figure for TTTGGG is 1.29 fold enrichment (6-mer frequency, TF over GST control); for TGATGA it is 1.26 fold enrichment (6-mer frequency, TF over GST control); for ATATGG it is 1.34 fold enrichment (6-mer frequency, TF over GST control).
In the case of GTTCCC, the binding signal was 1.3 fold enrichment (6-mer frequency, TF over GST control).
Consider GTTTTG, for which the binding signal is 1.13 fold enrichment (6-mer frequency, TF over GST control).
The same measure, in the same setting: the result for TACAAA reads 1.11 fold enrichment (6-mer frequency, TF over GST control); that for TGCAAA, 1.09 fold enrichment (6-mer frequency, TF over GST control).
Regarding CCACTC, the binding signal is 1.21 fold enrichment (6-mer frequency, TF over GST control).
